Measured values taken from the supplement of paper PMC10681739.

Each sequence was assayed against RUNX1 (UniProt Q01196) (assay: RUNX1 binding intensity (PBM fluorescence) in presence of ETS1, normalised to RUNX1-only experiment (arbitrary fluorescence units); higher = stronger binding). Conditions: RUNX1 concentration 2 nM; ETS1 concentration 25 nM.
Method: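 Cooperative gcPBM on 36-bp genomic probes with neighbouring ETS1 and RUNX1 sites. Recombinant human RUNX1 (2 nM) was incubated alone or with ETS1 (25 nM) and detected with anti-RUNX1 antibody plus Alexa488 secondary. Values are medians over 4 replicate spots; the RUNX1+ETS1 data were normalised to the RUNX1-only data. The probes sit in constant array flanks that are not printed.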
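Note: Full-length recombinant human ETS1 or RUNX1 bound to double-stranded 36-bp genomic probes on microarrays, detected by protein-specific primary antibody and Alexa488 secondary, spot fluorescence as median of four replicate spots.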

RUNX1, sequence (Q01196 whole entry): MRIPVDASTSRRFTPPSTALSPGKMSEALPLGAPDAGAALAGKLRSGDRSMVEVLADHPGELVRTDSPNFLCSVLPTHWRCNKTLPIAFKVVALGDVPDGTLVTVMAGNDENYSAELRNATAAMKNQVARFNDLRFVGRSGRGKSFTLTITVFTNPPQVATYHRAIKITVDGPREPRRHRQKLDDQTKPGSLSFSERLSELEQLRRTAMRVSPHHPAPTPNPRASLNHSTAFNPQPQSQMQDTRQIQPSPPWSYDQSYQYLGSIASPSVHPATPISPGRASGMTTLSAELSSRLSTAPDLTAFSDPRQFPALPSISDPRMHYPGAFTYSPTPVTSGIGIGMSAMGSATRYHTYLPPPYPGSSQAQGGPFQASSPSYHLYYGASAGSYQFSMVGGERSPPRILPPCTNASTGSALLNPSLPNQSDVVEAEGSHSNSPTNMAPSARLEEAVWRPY

Sequence | RUNX1 binding intensity
CTTCAAAGTCAGGAAACCGTTAAACCACACTGCATC | 1360
CCTGCCGAGGAAGTCCCACGTCACTGCGGTTAGAGT | 3000
GCCCCTAAACCGGATGCGGCAGCCACCGCGGACCCC | 3550
TATCACATCCTGCCGGACAAAAAGGCCAAACCACCT | 1850
GAAGCTACTCTGGTTTCCTGTGGTTTTCTGAGCACT | 2900
GACACGTCTTTGGAAGGATGTGGTTGCCGTGGGTTT | 880
CATGGGACCCGGAAGTGTGTGGTAAAGCGCCGGGGC | 2350
ACCCCAGGTACCGGAAGACCACAATTCCCAGGAGTC | 1880
CCCCTCTCTCCCACTTCCTGTGGTCTCAGTCTTTGT | 4960
CCCCTCGCCCTTCCGCATTGCGGGTTACTTCGGTTG | 3510
CATGCGTCACCTTCCTGTGTGGTCAGCAGTGCTTGC | 1420
GGTCAGGTGGGCGTTTCCTGTGGGCGTCTCCAACTC | 1240
CGAGATCCTGGCCACGGATGCGGTGGCCGCGCCTCT | 975
CCGGCAGGAAGTTAGCATGGGCGGACCACACGGGGG | 1590
GGATGAACAGGAAGCTAAAGTAAATACCACAGTGAC | 1190
CGAGCAGGAAGTGGCAAGATTTGATAGGCGGTCAGG | 1450
CAGCTCCGACTTCCGGGTGCGGTACGGCGAAGCAGA | 2140
TTTCTGACTTCCTGTGTGCTTCAGAAACCTCAATGA | 2110
CATGGTTGTTATTTCCTCACCACAATATGTGACATT | 1300
AATAAAGCTACAGACTTCCGCCCACAGGTCGCCGCT | 1360
CACCTCCTACTTCCCCCCGCTGATAACCACCAACCC | 2830
AGAGTCTTTTTTCCTGAGCGTTTGCGGTTTTGACTT | 19500
TTACGTTAAGGAGGAAACTCTGTGGTTAAACTGTAG | 1810
